About 83,000 compounds went through this panel and 20% of them were active in at least one assay; those are over-represented in the sample as a whole.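 Step 1: grow cells in 96-well plates. Step 2: add test compound at a single concentration. Step 3: incubate 48 h. Step 4: record percent growth.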 Activity calls are given as the source filed them. How the source made its calls: active means growth percent below 10; inactive means the rest.
Columns and labels:
Test in all cases: NCI-60 one-dose screen, 48 h (100 = growth as untreated, 0 = no growth, -100 = all killed)
Conditions in all cases: 10 µM unless noted
[1] = tested on: NCI-H23 lung
[2] = tested on: NCI-H226 lung
[3] = tested on: NCI-H322M lung
[4] = tested on: NCI-H460 lung
[5] = tested on: HOP-92 NSCLC
[6] = tested on: NCI-H522 lung
[7] = tested on: A549/ATCC NSCLC
[8] = tested on: 786-0 renal
[9] = tested on: COLO 205 colon

Measured: growth

Cc1cccc2c3c(sc12)C(c1ccc(F)cc1)C(C#N)=C(N)O3 (configuration not stated)
inactive: [1] 21.3% | [2] 26.1% | [3] 46.4% | [5] 68.4% | [6] 13.6% | [7] 22.1% | [8] 16.7%
active: [4] 3.07% | [9] -37.3%

COc1cc(-c2nc3sccn3c2-c2ccnc(NCCCNS(=O)(=O)c3ccc(F)cc3)n2)ccc1F
inactive: [1] 52.6% | [2] 52.1% | [3] 102% | [4] 79.5% | [5] 79.4% | [6] 47.7% | [7] 83.2% | [8] 96.7% | [9] 56.9%

c1ccc2c(c1)Nc1ccncc1S2
inactive: [1] 99.5% | [2] 84% | [3] 114% | [4] 100% | [5] 97.9% | [6] 92.5% | [7] 100% | [8] 109% | [9] 130%

CN(C)c1ccc2nc3ccc(=[N+](C)C)c([N+](=O)[O-])c-3sc2c1
active: [1] 9.52%
inactive: [2] 73.2% | [3] 42.2% | [4] 25.3% | [5] 38.7% | [6] 16.3% | [7] 26.3% | [8] 31.9%

O=C(O)c1cn(C2CC2)c2cc(N3CCN(C(=O)Nc4nc(-c5ccc(Cl)cc5)cs4)CC3)c(F)cc2c1=O
inactive: [2] 19.7% | [8] 22.6%
active: [1] 8.09% | [3] 4.8% | [4] 8.14% | [5] -22.2% | [6] -6.18% | [7] 6.96% | [9] 6.21%

Brc1ccc2[nH]cc(-c3nc(-c4c[nH]c5ccncc45)cs3)c2c1
inactive: [2] 89.7%
active: [1] -41.6% | [3] -18.6% | [4] -91.1% | [5] -34.3% | [6] -68.4% | [7] -77.6% | [8] -91.3% | [9] -76.4%

COc1ccc2[nH]c(-c3ccccc3)c(/C=C(\C#N)S(=O)(=O)c3ccccc3)c2c1
inactive: [1] 60% | [2] 99.5% | [3] 77.8% | [4] 20% | [5] 63.2% | [6] 64.3% | [7] 45.1% | [8] 69.1% | [9] 46.6%

CC1=C(SCCC(=O)OC(C[Se]C2=C(C)C(=O)c3ccccc3C2=O)C(=O)NC(C)(C)C)C(=O)c2ccccc2C1=O (configuration not stated)
active: [1] -42.7% | [2] -63.3% | [3] -79.8% | [4] -59% | [5] -66.6% | [6] -48.2% | [7] -40% | [8] -86.1% | [9] -86.4%

CS(=O)(=O)N(c1cc(-c2ccc3ncnc(Nc4ccc(F)c(Cl)c4)c3c2)cnc1Cl)S(C)(=O)=O
inactive: [1] 34.7% | [2] 59.1% | [3] 34.8% | [4] 34.2% | [6] 52.5% | [7] 57.3% | [8] 35% | [9] 45.1%
active: [5] -12.2%

Cc1ccc(-c2nn(C)c(=O)c3noc(-c4ccc(C)cc4)c23)cc1
inactive: [1] 43.1% | [2] 58% | [3] 56.4% | [4] 22.7% | [5] 14.2% | [7] 46.2% | [8] 29% | [9] 12.5%
active: [6] 9.02%

CCOC(=O)Cn1c(C)c(/C=N/NC(=O)c2cc3c(ccc4ccccc43)o2)c2ccccc21
active: [4] 5.99% | [6] -25.5% | [9] -39.9%
inactive: [1] 27.7% | [2] 19.4% | [3] 41.5% | [5] 60.5% | [7] 21.8% | [8] 20.7%

Cc1nn(-c2ccccc2)c(-n2ccnc2)c1/C=N/Nc1nc(-c2ccc(F)cc2)cs1
inactive: [1] 58.1% | [2] 50.3% | [3] 88.8% | [4] 83.3% | [5] 42.9% | [6] 73.6% | [7] 65% | [8] 106% | [9] 70.8%

O=C(Nc1ccc(F)cc1F)c1cc(F)ccc1O
active: [1] -6.29% | [2] 4.02% | [3] -6.69% | [4] 7.51% | [5] -29.9% | [6] -6.24%
inactive: [7] 18% | [8] 13.3% | [9] 81.1%

COc1cc(C(=O)N2N=C(c3ccc(S(C)(=O)=O)cc3)CC2c2ccco2)cc(OC)c1OC (configuration not stated)
inactive: [1] 76.9% | [2] 77.4% | [3] 95% | [4] 58.2% | [5] 39.8% | [6] 11.9% | [7] 58.2% | [8] 75.1% | [9] 69.8%

COc1cccc(-c2nc(-c3ccc(NC(=O)c4ccccc4)cc3)[nH]c2-c2ccnc(Br)c2)c1
active: [8] -10.4%
inactive: [1] 27.9% | [2] 47% | [3] 41.2% | [4] 19.1% | [5] 50.2% | [6] 16.2% | [7] 39.3% | [9] 16.7%

Cc1ccc(-c2nc3c(c(-c4ccccc4)nn3-c3ccccc3)c(-c3ccc(O)cc3)c2C#N)cc1
inactive: [1] 67.5% | [2] 80% | [3] 88.5% | [4] 27.4% | [5] 74.5% | [6] 69.4% | [7] 52.3% | [8] 18.6% | [9] 70.4%

O=C(CCOCCNC(=O)COc1ccc2c(c1)OCC(c1ccc(F)cc1)C2=O)NCCCC(O)(P(=O)(O)O)P(=O)(O)O (configuration not stated)
inactive: [1] 98% | [2] 106% | [3] 102% | [4] 108% | [5] 120% | [6] 94.9% | [7] 103% | [8] 103% | [9] 112%

COc1ccc(-c2csc(NC(=O)N3CCN(c4cc5c(cc4F)c(=O)c(C(=O)O)cn5C4CC4)CC3)n2)cc1
inactive: [2] 18.8% | [8] 20.7%
active: [1] -2.88% | [3] 7.07% | [4] 4.13% | [5] -25.6% | [6] -13.9% | [7] 3.2% | [9] 9.52%

C/C(=N/NC(N)=S)c1sc(Nc2cccc(Cl)c2)nc1C
inactive: [1] 89.4% | [2] 92% | [3] 77.9% | [4] 92.9% | [5] 62.6% | [6] 42.6% | [7] 92.5% | [8] 84.3% | [9] 84.9%

O=C(Nc1ccc(I)cc1F)c1cc(I)ccc1O
inactive: [7] 10.9% | [9] 91.1%
active: [1] -13.4% | [2] -4.51% | [3] -3.09% | [5] -20.5% | [6] -5.05% | [8] 2.12%

COC(=O)Nc1ccc(-c2nc(-c3cccc(OC)c3)c(-c3ccnc(Br)c3)[nH]2)cc1
inactive: [1] 67.7% | [2] 59.1% | [3] 62.2% | [4] 61.2% | [5] 62.8% | [6] 57.9% | [7] 54.4% | [8] 37.4% | [9] 79.7%
